Screens (PubChem)
A selection: hits, their analogues and other compounds. The true share with any hit is near 3.2%.
ANO1 block: inhibitors of mouse TMEM16A calcium-activated chloride channel | Q8BHY3 | HEK293 TMEM16A/YFP iodide influx fluorescence, ionomycin | normalized B-score (activity score, 25-100; higher = stronger inhibition) at 10 µM | 310,000 compounds, 1.2% hits | AID 588511;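 active = ratio plate-corrected score three or more library SD toward inhibition, starting fluorescence score within five deviations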;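 also: score derived from kinetic fluorescence span divided by baseline fluorescence per well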
HDAC3 inhib: inhibitors of human histone deacetylase 3; recombinant HDAC3, fluorogenic peptide/trypsin coupled, fluorescence; O15379; inhibition, % at 8.3 µM; 320,000 compounds, 0.15% hits; in the data active = inhibition above about 26%, passing the limit was not always enough; inconclusive = no clear call, values can overlap the other calls
Target sequence (O15379 whole entry, looked up): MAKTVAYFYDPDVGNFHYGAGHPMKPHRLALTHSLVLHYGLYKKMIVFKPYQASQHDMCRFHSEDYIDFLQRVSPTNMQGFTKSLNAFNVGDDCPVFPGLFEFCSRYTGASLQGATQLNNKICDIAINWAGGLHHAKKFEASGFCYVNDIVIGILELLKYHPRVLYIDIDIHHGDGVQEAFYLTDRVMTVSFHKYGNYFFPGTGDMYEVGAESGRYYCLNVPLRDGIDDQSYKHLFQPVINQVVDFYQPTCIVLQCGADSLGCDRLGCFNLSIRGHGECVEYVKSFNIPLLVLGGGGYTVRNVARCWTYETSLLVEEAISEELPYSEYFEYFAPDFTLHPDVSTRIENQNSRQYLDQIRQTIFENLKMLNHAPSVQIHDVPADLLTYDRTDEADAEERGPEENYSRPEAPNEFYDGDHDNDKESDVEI
PHOSPHO1 inh: inhibitors of human PHOSPHO1 phosphatase. 290,000 compounds, 1.1% hits. recombinant PHOSPHO1, absorbance phosphatase assay. Q8TCT1. inhibition, % at 13.3 µM; in the data active = inhibition above about 60%
CHT block: human CHT choline transport inhibition | Q9GZV3 | CHT-expressing cells, membrane potential dye, choline response; active compounds read low | B-score at 10 µM | 310,000 compounds, 0.86% hits | AID 488975;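 active = B-score over 3 SD under the library average, and starting fluorescence ratio not unusually high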;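 also: choline stimulus applied at its EC90 after an EC20 pre-addition; B-score computed on integrated fluorescence ratio after choline addition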
CHT PAM: human CHT allosteric activation | B-score at 10 µM | Q9GZV3 | AID 488977 | 310,000 compounds, 0.49% hits | CHT-expressing cells, membrane potential dye, choline EC20; active compounds read high; LV-AA mutant CHT in HEK293 cells;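 active = initial fluorescence not abnormally high and integrated response B-score, plate-corrected, over 3 SD above library mean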
TMEM16A act: activates or potentiates the mouse TMEM16A chloride channel | Q8BHY3 | HEK293 TMEM16A/YFP-H148Q/I152L, iodide quench fluorescence; active compounds read low | B-score at 10 µM | 340,000 compounds, 0.3% hits | AID 623877;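 active = fluorescence-ratio B-score plate-corrected deviation score at least 3 library SD below zero, with starting fluorescence score within 5 deviations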;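 also: channel opened by trigger with iodide after compound preincubation; score built on the fluorescence ratio of max minus min over baseline; more negative score means more quench and so TMEM16A activation or potentiation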
* hit, by the source's call; i = inactive; ? = inconclusive; . = no result given.

SMILES	ANO1 block	HDAC3 inhib	PHOSPHO1 inh	CHT block	CHT PAM	TMEM16A act
N#CC(C#N)=C1C=CC=CN1/C(=C\c1ccccc1Cl)C(=O)c1ccccc1	i	1	-12	i	i	-8.4*
CSCSC1=C(C#N)C(c2ccccc2Cl)C(C(C)=O)=C(C)N1 (stereo not drawn)	i	5	93*	i	i	i
Cc1ccc(S(=O)(=O)N2[C@@H](c3ccccc3F)C(C(=O)O)=CC[C@H]2c2ccc(Cl)c(Cl)c2)cc1	100*	7	.	i	i	i
O=C(CSc1nnnn1C1CC2CCC1C2)Nc1ccnc2ccccc12 (stereo not drawn)	100*	11	-19	i	i	i
Cc1onc(-c2ccccc2)c1C(=O)Nc1nc2c(s1)CCCC2	i	6	-9	i	i	i
O=C(Nc1nc2ccccc2[nH]1)C1CC1	i	-1	44	i	i	-5.8*
CCOc1cccc2sc(N(CCN(CC)CC)C(=O)c3ccc(S(=O)(=O)N4CCCCC4)cc3)nc12	i	-5	0	i	i	i
C=CCC(C(=O)OC)(C(=O)OC)c1ccc([N+](=O)[O-])cn1	i	-1	50	i	i	i
O=c1cc(-c2ccc(O)cc2)oc2cc(O)c(C3OC(CO)C(O)C(O)C3O)c(O)c12 (stereo not drawn)	i	3	44	i	i	i
CC(C)C(C)NC(=O)COn1nnc2ccc(S(=O)(=O)N3CCOCC3)cc21 (stereo not drawn)	.	-7	.	.	.	i
N#CNC(=Nc1ccccc1)SCc1ccc(C(=O)O)cc1	i	-1	16	i	i	i
O=c1[nH]c(-c2ccncc2)nc2ccccc12	i	3	98*	i	i	i
O=C(CSc1ccc(Cl)cc1)N1CCC(c2nc3ccccc3s2)CC1	100*	6	24	i	i	i
COc1ccccc1-c1noc(-c2ccccc2C(=O)Nc2cccnc2)n1	i	-8	6	i	i	i
CCOC(=O)C1(CCc2ccccc2)CCN(Cc2cccc3nccnc23)CC1	i	0	13	-12*	i	i
CCOC(=O)c1ccc(NC(=O)CCS(=O)(=O)Cc2ccccc2)cc1	i	.	63*	i	i	i
O=C(OCc1ccc([N+](=O)[O-])cc1)C1CC(=O)N(c2ccccc2)C1 (stereo not drawn)	i	-3	8	i	i	i
CC(=O)C1=C(C)NC(SCC(N)=O)=C(C#N)C1C (stereo not drawn)	i	1	88*	i	i	i
O=C(CCN1C(=O)/C(=C/c2ccccc2)SC1=S)N[C@@H](CO)Cc1ccccc1	i	5	32	i	i	i
COc1ccc(C(=O)CSc2nnc(CCc3ccccc3)n2-c2ccccc2)cc1	i	14	79*	i	i	i
COc1ccc(OCc2n(CC(=O)OC3CC(C)CCC3C(C)C)c3ccccc3[n+]2C)cc1 (stereo not drawn)	i	5	47	i	i	i
CC1=N/C(=C/c2ccco2)C(=O)O1	.	.	2	.	.	i
CCOc1cc(CNCCc2ccc(S(N)(=O)=O)cc2)cc(Cl)c1OCc1ccccc1	25*	-3	3	i	i	i
O=C(Oc1ccc(N(Cc2cccs2)C2=NS(=O)(=O)c3ccccc32)cc1)c1ccccc1	i	69*	-7	i	i	i
CCCNc1nc(Cl)nc(Nc2ccc(Cl)cc2)n1	i	-5	4	i	i	i
SMILES	ANO1 block	HDAC3 inhib	PHOSPHO1 inh	CHT block	CHT PAM	TMEM16A act
Cc1ccc(-n2c(-c3nn(C)c(C)c3Cl)n[nH]c2=S)cc1	i	9	95*	i	i	i
O=C(NCc1ccccn1)C(=O)NN=C1CCCCCCC1	i	-1	2	i	i	i
CCCOC(=O)CSC1=C(C#N)C(c2ccccc2OCC)C(C#N)C(=O)N1 (stereo not drawn)	i	6	75*	i	i	i
CCOc1ccc(Nc2nc(Cl)nc(NCCO)n2)cc1	i	-2	-24	i	i	i
CN=C(Cc1ccccc1)C1=C(O)CC(C)(C)CC1=O	i	-1	7	i	i	i
CCOc1ccc(-c2nc(N)ncc2Oc2cccc(OC)c2)c(O)c1	i	27*	-5	i	i	i
COc1ccccc1NC(=S)NNC(=O)c1nn(C)c(C)c1Cl	i	-3	79*	i	i	i
O=C(O)CN1CCN(Cc2ccc(F)cc2)C1=O	i	0	29	i	i	i
Cc1nnc(NC(=O)CSc2nnc(Cc3cccn3C)n2C)s1	i	.	46	i	i	i
CC(C)NS(=O)(=O)c1ccc(NC(=O)C(C)Oc2ccc(C(=O)c3ccccc3)cc2)cc1 (stereo not drawn)	100*	7	0	i	i	i
COc1ccc2cc(C(c3nnnn3Cc3ccc(F)cc3)N3CCCCCC3)c(=O)[nH]c2c1 (stereo not drawn)	i	.	-42	i	i	i
Cc1sc2ccc3sccc3c2[n+]1C	i	16	25	i	12*	i
Cc1ccccc1NCc1ccc(O)c2ncccc12	i	11	71*	i	i	i
CCCCCCOC1(c2ccccc2)OC(=O)c2ccccc21 (stereo not drawn)	25*	5	5	i	i	i
Cc1[nH]n(C2=NCCS2)c(=O)c1N=Nc1ccccc1	i	60*	-117	i	i	i
N#Cc1ccc(NC(=O)CNc2cc(S(=O)(=O)N3CCOCC3)ccc2NCC2CCCO2)cc1 (stereo not drawn)	i	-6	40	i	i	i
CCOC(=O)C1(Cc2cccc(OC)c2)CCCN(C(=O)c2cc(C)on2)C1 (stereo not drawn)	i	.	68*	i	i	i
CCOc1ccccc1C1CC(c2cccs2)=NN1S(C)(=O)=O (stereo not drawn)	i	0	42	i	i	i
O=[N+]([O-])c1ccc(OCc2nnc(-c3ccccc3)o2)cc1	100*	3	24	i	i	i
CCSC1=C(C#N)C(c2ccc(Cl)cc2)C2=C(CCCC2=O)N1 (stereo not drawn)	i	-1	12	i	i	i
CCCSc1cc(N2CCCC2)nc(-c2ccccc2)n1	i	-6	38	i	i	-26*
COc1ccc(NC(=O)COC(=O)CCc2cc(OC)c(OC)c(OC)c2)c([N+](=O)[O-])c1	i	0	10	i	i	i
N=c1c2c(-c3ccccc3)c(-c3ccccc3)n(Cc3ccco3)c2ncn1Cc1ccccc1	100*	?	-9	i	i	i
Cc1cc(/C=C2\SC(=S)NC2=O)c(C)n1-c1ccccc1	i	7	-48	i	i	i
